Compound activity: PubChem BioAssay, several laboratories
BoNT A protease – BoNT/A light chain protease inhibitors, primary screen, biochemical, flow cytometry, MLPCN library. hit rate 0.17% among 360,000. inhibition, % at 10 µM. multiplex microsphere protease substrate cleavage. Botulinum neurotoxin type A light chain protease (Clostridium botulinum A str. ATCC 3502); further: plate controls were buffer without enzyme for full effect and enzyme alone for no effect
Anthrax LF inh2 – Bacillus anthracis LF protease inhibitors, primary screen, biochemical, multiplex microsphere, MLPCN library; Lethal factor (Bacillus anthracis), P15917; hit rate 0.12% among 360,000; inhibition, % at 10 µM; multiplex microsphere protease cleavage assay; further: plate controls were buffer without enzyme for full effect and enzyme alone for no effect
Target sequence (P15917 whole entry, looked up): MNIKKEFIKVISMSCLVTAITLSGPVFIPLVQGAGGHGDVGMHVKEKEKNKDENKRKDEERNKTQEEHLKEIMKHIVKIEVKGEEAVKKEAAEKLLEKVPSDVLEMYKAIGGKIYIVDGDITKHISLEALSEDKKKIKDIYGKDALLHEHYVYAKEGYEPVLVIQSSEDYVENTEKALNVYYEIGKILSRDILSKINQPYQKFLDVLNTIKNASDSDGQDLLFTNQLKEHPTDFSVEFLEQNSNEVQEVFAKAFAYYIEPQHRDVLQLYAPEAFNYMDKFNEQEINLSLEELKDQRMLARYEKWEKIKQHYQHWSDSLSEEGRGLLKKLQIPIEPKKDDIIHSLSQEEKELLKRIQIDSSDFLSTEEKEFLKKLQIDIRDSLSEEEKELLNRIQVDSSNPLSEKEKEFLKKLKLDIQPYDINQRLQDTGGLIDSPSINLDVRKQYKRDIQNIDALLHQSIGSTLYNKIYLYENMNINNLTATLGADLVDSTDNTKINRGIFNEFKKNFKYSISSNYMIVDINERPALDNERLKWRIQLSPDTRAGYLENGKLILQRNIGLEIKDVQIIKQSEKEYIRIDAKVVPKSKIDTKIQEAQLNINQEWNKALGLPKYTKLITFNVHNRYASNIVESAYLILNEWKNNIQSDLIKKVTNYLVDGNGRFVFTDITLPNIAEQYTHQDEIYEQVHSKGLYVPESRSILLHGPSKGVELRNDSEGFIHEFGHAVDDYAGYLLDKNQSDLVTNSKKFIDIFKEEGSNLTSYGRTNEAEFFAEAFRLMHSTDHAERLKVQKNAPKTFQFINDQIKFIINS
BoNT F protease – BoNT/F light chain protease inhibitors, primary screen, biochemical, flow cytometry, MLPCN library; AID 588497, 2011; Multiplex microsphere protease cleavage assay; Botulinum neurotoxin type F light chain protease (Clostridium botulinum); inhibition, % at 10 µM; hit rate 0.22% among 360,000; in the data active means inhibition above about 35%, passing the limit was not always enough; inconclusive means no clear call, values can overlap the other calls; further: plate controls were buffer without enzyme for full effect and enzyme alone for no effect
FBA Mtb inh – Mtb FBA enzyme inhibitors, primary screen, biochemical, fluorescence, strain H37Rv. Fructose-bisphosphate aldolase (Mycobacterium tuberculosis (strain ATCC 25618 / H37Rv)), …. hit rate 2.3% among 360,000. purified M. tuberculosis FBA, fluorescence read-out. inhibition, % at 1 µM. AID 588726, 2011; in the data active means inhibition above about 27%;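 further: 0% = vehicle and 100% = reference inhibitor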
Bead autofluor – compound fluorescence in toxin protease inhibitor counterscreen. compound autofluorescence counterscreen, microsphere flow cytometry; hits give high values. fluorescence intensity (concentration not given with the values). hit rate 3.1% among 360,000. AID 624483; in the data active means fluorescence intensity above about 16000; inconclusive means no clear call, values can overlap the other calls
GDH-TPI counter – GDH-TPI coupling enzyme inhibitors, primary screen, artefact control for M. tuberculosis FBA inhibitor project, biochemical, absorbance, full deck; inhibition, % at 4.8 µM; hit rate 1.2% among 360,000; AID 588335, 2011; GDH-TPI coupled enzyme counterscreen, NADH absorbance; in the data active means inhibition above about 30%;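 further: 0% = DMSO wells and 100% = wells lacking the enzyme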
* marks the source's active call; other numbers are inactive results. Sampled rows, rich in hits. Any-hit rate of the full collection: about 6.6%. Unless noted, no stated cut-off is given here; in the data, active means inhibition above about 30%; inconclusive means no clear call, values can overlap the other calls; inactive means below that.

For CC(=O)Nc1ccc(NC(=O)c2ccc3c(c2)CCN3S(C)(=O)=O)cc1 the results were BoNT A protease 0.1, Anthrax LF inh2 9.8, BoNT F protease -11.3, FBA Mtb inh 0.4, Bead autofluor 2837 and GDH-TPI counter 0.7.
`O=C(Cn1c(=O)c2cccn2c2cccnc21)N1CCN(c2ccc(Cl)cc2)CC1` gave BoNT A protease 0.8, Anthrax LF inh2 -0.8, BoNT F protease -5.4, FBA Mtb inh 3.2, Bead autofluor 4458 and GDH-TPI counter 12.9.
O=C(N/N=C/c1cccc(O)c1)c1cc(-c2ccccc2)nc2ccccc12 was read as BoNT A protease -1.6, Anthrax LF inh2 -7.1, BoNT F protease 24.0, FBA Mtb inh -1.4, Bead autofluor 3735 and GDH-TPI counter 9.9.
Screening Cc1ccc(SCC(=O)O/N=C(\N)c2ccc([N+](=O)[O-])cc2)cc1 returned BoNT A protease 3.1, Anthrax LF inh2 -1.0, BoNT F protease 3.2, FBA Mtb inh -0.3, Bead autofluor 22162* and GDH-TPI counter 1.2.
`Cc1ccc(NC(=O)CC2SCCNC2=O)cc1Cl` (stereo unspecified) gave BoNT A protease inconclusive, Anthrax LF inh2 -4.1, BoNT F protease -3.1, FBA Mtb inh -0.5, Bead autofluor 23686* and GDH-TPI counter 9.7.
`O=C(Nc1cnn(Cc2ccc(Cl)cc2)c1)c1cnccn1` gave BoNT A protease 4.4, Anthrax LF inh2 -6.4, BoNT F protease 4.4, FBA Mtb inh 1.3, Bead autofluor 19189* and GDH-TPI counter -5.6.
`COc1ccc(-c2nc3ccccc3c(=O)n2CCOc2cc(C)ccc2C)cc1` gave BoNT A protease 0.6, Anthrax LF inh2 -1.0, BoNT F protease -1.2, FBA Mtb inh 4.0, Bead autofluor 2616 and GDH-TPI counter 14.9.
Screening CCc1nc2ccc(C(=O)NCc3ccc4c(c3)OCO4)cn2c1N(CC)Cc1cccc(Br)c1 returned BoNT A protease -0.2, Anthrax LF inh2 -1.7, BoNT F protease -3.1, FBA Mtb inh 1.8, Bead autofluor 4297 and GDH-TPI counter 7.5.
Screening O=C(CCCn1c(SCC(=O)NCC2CCCO2)nc2ccccc2c1=O)NCc1ccccc1 (stereo unspecified) returned BoNT A protease 0.3, Anthrax LF inh2 -5.7, BoNT F protease 2.6, FBA Mtb inh 5.1, Bead autofluor 22190* and GDH-TPI counter -11.7.
O=C(Nc1nnc(-c2ccco2)s1)c1ccccc1 was read as BoNT A protease 0.6, Anthrax LF inh2 -4.7, BoNT F protease 2.8, FBA Mtb inh 1.9, Bead autofluor 9074 and GDH-TPI counter 25.9.
Screening COCCNC(=O)c1c(N)n(-c2cccc(C)c2)c2nc3ccccc3nc12 returned BoNT A protease 6.2, Anthrax LF inh2 -1.1, BoNT F protease 6.4, FBA Mtb inh 182.6*, Bead autofluor 2924 and GDH-TPI counter -0.9.
`N#Cc1nc(-c2ccco2)oc1N1CCCC1` gave BoNT A protease 1.0, Anthrax LF inh2 -3.2, BoNT F protease -3.1, FBA Mtb inh 189.5*, Bead autofluor 3225 and GDH-TPI counter -2.8.
CCOc1cc(-c2noc(N)c2C#N)cc(OCC)c1OCC was read as BoNT A protease 0.4, Anthrax LF inh2 -4.9, BoNT F protease 7.6, FBA Mtb inh -8.0, Bead autofluor 4001 and GDH-TPI counter 8.2.
Screening O=S(=O)(Nc1ccc(-c2nc3cccnc3s2)cc1)c1cccs1 returned BoNT A protease -2.7, Anthrax LF inh2 -14.2, BoNT F protease -52.7, FBA Mtb inh active, Bead autofluor 4609 and GDH-TPI counter 15.3.
Cc1ccc(S(=O)(=O)N2CCCCC2)cc1NC(=O)c1ccncc1 was read as BoNT A protease -1.3, Anthrax LF inh2 -4.8, BoNT F protease -12.8, FBA Mtb inh -1.7, Bead autofluor 6185 and GDH-TPI counter 4.2.
Screening S=c1[nH]nc(C2CCCCC2)n1/N=C/c1ccc(Br)s1 returned BoNT A protease inconclusive, Anthrax LF inh2 -19.0, BoNT F protease 38.7*, FBA Mtb inh -2.0, Bead autofluor 10813 and GDH-TPI counter 6.5.
CCOC(=O)c1c(NC(=S)Nc2ccccc2)sc2c1CCN(CC)C2 was read as BoNT A protease 18.2, Anthrax LF inh2 31.0*, BoNT F protease 2.2, FBA Mtb inh 3.2, Bead autofluor 9132 and GDH-TPI counter -0.6.
`Cc1ccc(CN2CCSc3ccc(C(=O)NC4CCCC4)cc32)cc1` gave BoNT A protease 1.6, Anthrax LF inh2 0.3, BoNT F protease 8.0, FBA Mtb inh 7.0, Bead autofluor 5239 and GDH-TPI counter -2.7.
Screening CSCCC(NC(=O)COc1ccccc1)C(=O)OCc1ccc([N+](=O)[O-])cc1 (stereo unspecified) returned BoNT A protease 1.6, Anthrax LF inh2 -3.0, BoNT F protease inconclusive, FBA Mtb inh 13.4, Bead autofluor inconclusive and GDH-TPI counter 1.4.
Cc1cccc(NC(=O)Cn2c(=O)n3nc(CCn4nc(C)cc4C)nc3c3ccccc32)c1 was read as BoNT A protease 5.8, Anthrax LF inh2 -2.4, BoNT F protease 4.2, FBA Mtb inh -0.5, Bead autofluor 21276* and GDH-TPI counter 8.1.
`N#Cc1c(SCC(N)=O)nsc1SCc1ccc(Cl)cc1` gave BoNT A protease inconclusive, Anthrax LF inh2 -2.6, BoNT F protease -0.8, FBA Mtb inh -2.9, Bead autofluor 22700* and GDH-TPI counter 1.0.
`COc1ccc(/C=N/n2c(C)nc3ccccc3c2=O)cc1OC` gave BoNT A protease -2.9, Anthrax LF inh2 -2.1, BoNT F protease 0.1, FBA Mtb inh 0.1, Bead autofluor 3157 and GDH-TPI counter 7.2.
Screening COc1cc(/C=C/C(=O)c2c(O)ccc3c(C)cc(=O)oc23)ccc1O returned BoNT A protease -0.2, Anthrax LF inh2 -1.8, BoNT F protease 1.0, FBA Mtb inh 1.7, Bead autofluor 2862 and GDH-TPI counter 49.5*.
COc1ccc(-c2nc(C#N)c(NC(C)C)o2)cc1 was read as BoNT A protease -1.7, Anthrax LF inh2 -1.5, BoNT F protease -7.6, FBA Mtb inh 190.2*, Bead autofluor 11519 and GDH-TPI counter 5.7.
COc1ccc(C2C(C#N)=C(C)NC3=C2C(=O)CC(C)(C)C3)cc1 (stereo unspecified) was read as BoNT A protease -1.0, Anthrax LF inh2 -1.7, BoNT F protease -30.3, FBA Mtb inh 16.8, Bead autofluor 4381 and GDH-TPI counter 12.8.
`O=C(NCc1ccccc1)Nc1cccn(Cc2ccc(F)cc2)c1=O` gave BoNT A protease 0.2, Anthrax LF inh2 0.7, BoNT F protease -0.6, FBA Mtb inh 13.6, Bead autofluor 2149 and GDH-TPI counter -7.0.
